From PubChem BioAssay AID1035475 (Broad Institute, 2014)
Entries with a potency or affinity are not part of this list. Results filed as inconclusive are left out. Activity calls are given as the source filed them.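 Rule for the calls: active = fluorescent signal drops by 40% or more, counted as a hit; inconclusive = no clear call, values can overlap the other calls; inactive = the rest, including any activity in the opposite direction.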

Experiment: inhibitors of fibronectin matrix deposition, dose response, AH1F cells, Alexa488-FN fluorescence, cherry-picks (AID 1035475);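 note: AH1F fibroblasts incorporating labeled fibronectin into their extracellular matrix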
Conditions: AH1F fibroblasts, overnight; series mostly up to 35 µM

Row | Compound | outcome
1 | O=C(CCC(=O)c1cccs1)NCc1cccnc1 | inactive
2 | O=C(Nc1ccc(Cl)cc1)N1C[C@H]2[C@@H](c3ccccc31)[C@H](CO)N2CC1CCCC1 | inactive
3 | C[C@@H]1CN([C@@H](C)CO)C(=O)c2cc(NC(=O)CCCN(C)C)ccc2O[C@@H]1CN(C)Cc1ccc(-c2ccccc2)cc1 | inactive
4 | COc1ccc(C)cc1N(CC(=O)Nc1cccc(N(C)S(C)(=O)=O)c1)S(C)(=O)=O | inactive
5 | COCC(=O)Nc1ccc2c(c1)C(=O)N(C)[C@H]1CC[C@@H](CC(=O)NCc3ccccc3Cl)O[C@@H]1CO2 | inactive
6 | C[C@@H]1CN([C@@H](C)CO)C(=O)c2cccc(NC(=O)Nc3ccc(C(F)(F)F)cc3)c2O[C@H]1CN(C)C(=O)Nc1cccc2ccccc12 | inactive
7 | CO[C@@H]1CN(C)C(=O)c2cc(NC(=O)Nc3ccc(Cl)c(Cl)c3)ccc2OC[C@H](C)NC[C@@H]1C | inactive
8 | O=C(C[C@@H]1C[C@@H]2c3cc(NC(=O)c4ccc5c(c4)OCO5)ccc3O[C@@H]2[C@@H](CO)O1)NCc1ccc(Oc2ccccc2)cc1 | inactive
9 | C[C@@H]1CN([C@@H](C)CO)C(=O)c2cc(-c3ccccc3)cnc2O[C@@H]1CN(C)Cc1ccccc1 | inactive
10 | C[C@@H]1CN([C@H](C)CO)C(=O)c2cc(NC(=O)CCCN(C)C)ccc2O[C@H]1CN(C)Cc1ccc(-c2ccccc2)cc1 | inactive
11 | COCC(=O)Nc1ccc2c(c1)C(=O)N(C)[C@@H]1CC[C@@H](CC(=O)NCc3ccccc3Cl)O[C@H]1CO2 | inactive
12 | O=C(c1cccnc1)N1C[C@H]2[C@@H](c3ccccc31)[C@H](CO)N2CC1CCCC1 | inactive
13 | COC(=O)C[C@@H]1CC[C@@H]2[C@@H](COc3ccc(NC(=O)Cc4cccs4)cc3C(=O)N2C)O1 | inactive
14 | O=C(CCNS(=O)(=O)c1cccc2nonc12)NC1CCCc2ccccc21 (stereo not given) | inactive
15 | C[C@@H]1CN([C@H](C)CO)C(=O)c2cc(-c3ccccc3)cnc2O[C@@H]1CN(C)C(=O)c1cccc(F)c1 | inactive
16 | C[C@@H]1CN([C@@H](C)CO)C(=O)c2cc(-c3ccncc3)cnc2O[C@@H]1CN(C)C(=O)Cc1cccnc1 | inactive
17 | C[C@H](CO)N1C[C@H](C)[C@@H](CN(C)Cc2ccc(-c3ccccc3)cc2)Oc2ccc(NC(=O)CCCN(C)C)cc2C1=O | inactive
18 | NC(=O)C1=C[C@H](c2coc3ccccc3c2=O)C[C@H](OCCCCO)O1 | inactive

Row | Compound | outcome
19 | COC(=O)C[C@@H]1CC[C@H]2[C@H](COc3ccc(NC(=O)Cc4cccs4)cc3C(=O)N2C)O1 | inactive
20 | O=C(c1cccnc1)N1C[C@H]2[C@@H](c3ccccc31)[C@@H](CO)N2CC1CCCC1 | inactive
21 | Fc1cnc(N2CCN(c3ccccc3)CC2)nc1N1CCN(c2ccccc2)CC1 | inactive
22 | CO[C@H]1CN(C)C(=O)c2ccc(NC(=O)c3ccc(-c4ccccc4)cc3)cc2OC[C@@H](C)NC[C@H]1C | inactive
23 | CCCCNC(=O)Nc1nc2ccc(CC)cc2s1 | inactive
24 | C[C@H]1CN([C@@H](C)CO)C(=O)c2cc(-c3ccccc3)cnc2O[C@H]1CN(C)C(=O)c1cccc(F)c1 | inactive
25 | C[C@@H]1CN([C@H](C)CO)C(=O)c2cc(NC(=O)C3CCCCC3)ccc2O[C@@H]1CN(C)Cc1ccc(-c2ccccc2)cc1 | inactive
26 | Cc1ccccc1S(=O)(=O)N1CC[C@H]2[C@H](CO)Nc3ccc(-c4ccc(C#N)cc4)cc3[C@H]21 | inactive
27 | CCCc1cc(C(=O)OC)c(NC(=O)CCC(=O)O)s1 | inactive
28 | C[C@H]1CN([C@@H](C)CO)C(=O)c2cccc(NC(=O)Nc3ccc(C(F)(F)F)cc3)c2O[C@@H]1CN(C)C(=O)Nc1cccc2ccccc12 | inactive
29 | COc1cccc(-c2ccc3c(c2)[C@@H]2[C@@H](CCN2S(=O)(=O)c2cccc(OC)c2)[C@@H](CO)N3)c1 | inactive
30 | Cc1cc(C)c(S(=O)(=O)Nn2cnnc2)c(C)c1 | inactive
31 | C[C@H]1CN([C@@H](C)CO)C(=O)c2cc(-c3ccccc3)cnc2O[C@@H]1CN(C)Cc1ccccc1 | inactive
32 | O=C(c1cccnc1)N1C[C@@H]2[C@H](c3ccccc31)[C@H](CO)N2CC1CCCC1 | inactive
33 | O=C(OCC(O)C(O)COC(=O)c1ccccc1)c1ccccc1 (stereo not given) | inactive
34 | O=C(c1cccnc1)N1C[C@@H]2[C@H](c3ccccc31)[C@@H](CO)N2CC1CCCC1 | inactive
35 | CO[C@H]1CN(C)C(=O)c2cc(NC(=O)Nc3cc(Cl)cc(Cl)c3)ccc2OC[C@@H](C)NC[C@H]1C | inactive
